Source: PubChem (National Center for Advancing Translational Sciences (NCATS))
Compounds with a hit are over-represented: about 8.9% of the library has one in this group of screens.
D3 antag = blocks the human D3 dopamine receptor; P35462; D3R cells, DiscoveRx beta-arrestin luminescence, antagonist mode; hits give low values; max response, negative = inhibition, %; 2.5% of 360,000 active; in the data active = max response below about -50%; inconclusive = no clear call, values can overlap the other calls; also: % is scaled to controls: 0 for no effect and ±100 for the full control effect
Target sequence (P35462 whole entry, looked up): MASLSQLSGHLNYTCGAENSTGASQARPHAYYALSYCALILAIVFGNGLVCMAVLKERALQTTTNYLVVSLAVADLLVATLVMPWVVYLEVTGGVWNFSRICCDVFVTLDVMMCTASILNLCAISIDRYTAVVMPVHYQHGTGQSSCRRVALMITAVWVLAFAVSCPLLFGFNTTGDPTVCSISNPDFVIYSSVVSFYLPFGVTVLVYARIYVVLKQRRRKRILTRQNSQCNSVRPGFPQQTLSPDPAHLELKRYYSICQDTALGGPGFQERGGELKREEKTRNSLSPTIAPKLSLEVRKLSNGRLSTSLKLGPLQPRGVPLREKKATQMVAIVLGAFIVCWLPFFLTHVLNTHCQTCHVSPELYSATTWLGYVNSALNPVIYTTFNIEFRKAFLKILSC
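Cells expressing the human receptor were seeded at 1500 cells/well, incubated overnight at 37 degrees C in 5% CO2, then exposed to library compounds with dopamine controls for 90 minutes at 37 degrees C before luminescent detection.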
KB-V1 MDR tox = KB-V1 MDR subline cytotoxicity; KB-V1 MDR cells viability, CellTiter-Glo, 72 h; Potency, µM (top dose mostly 46.1 µM), usual class: cytotoxic; 3.4% of 400,000 active; AID 1347076; also: potency is read from the fitted curve at half-maximal effect; % is scaled to controls: 0 for no effect and ±100 for the full control effect; nearly all actives have a fitted effect of over 60% in size
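Luminescent ATP read-out (CellTiter-Glo, 10 min) measures survival of drug-selected KB-V1 MDR cells after 72 h, 37 degrees C compound exposure. Medium: phenol-red-free DMEM, 10% FBS. Values from fitted concentration-response curves.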
SW480 rerep = inducers of DNA re-replication in SW480 colon cancer cells. Potency, µM (top dose mostly 46.1 µM), without a hit: at the highest dose re-replication activation, most hits filed as activators. SW480 DNA re-replication, Hoechst DNA content imaging, 48 h. 1.8% of 340,000 active. AID 624297; also: potency is read from the fitted curve at half-maximal effect; % of control where 0% means no effect; nearly all actives have a fitted effect of over 55% in size
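Treated cells incubate 48 hr (37 C, 5% CO2), are stained 40 min with Hoechst, and nuclear fluorescence is enumerated; a rise in nuclei with high DNA signal marks re-replication.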
KB-3-1 cytotox = KB-3-1 parental cell cytotoxicity | KB-3-1 viability, CellTiter-Glo ATP luminescence, 72 h | Potency, µM (titrated, usually from 46.1 µM), actives largely listed as cytotoxic | 1.4% of 400,000 active; also: potency is read from the fitted curve at half-maximal effect; % is scaled to controls: 0 for no effect and ±100 for the full control effect; nearly all actives have a fitted effect of over 60% in size
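Viability of parental KB-3-1 cells, measured by CellTiter-Glo luminescence, followed a 72 h incubation at 37 °C with pinned compounds in phenol-red-free DMEM containing 10% FBS.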
MCF10A rerep = DNA re-replication induction in MCF 10a cells; MCF 10A DNA re-replication, Hoechst nuclear intensity, 48 h; AID 624296; 2.9% of 350,000 active; Potency, µM (series often up to 46.1 µM), for inactives: at the highest dose activity, positive = re-replication, actives largely listed as activators; also: potency is read from the fitted curve at half-maximal effect; % of control where 0% means no effect; nearly all actives have a fitted effect of over 50% in size
DRD3 agonist = activates the human D3 dopamine receptor. AID 652048. P35462. max activation, %. 0.58% of 410,000 active. D3R DiscoveRx beta-arrestin cells, luminescence, 90 min; in the data active = max activation above about 30%; also: 0% is about no effect
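Cells at 1500/well, incubated overnight, then treated with pinned compounds (dopamine as control) for 90 min at 37 degrees C. DiscoveRx reagent added for 30 - 60 minutes at room temperature; luminescence read.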
An asterisk follows results filed as active; i = inactive; ? = inconclusive; . = no result given. Unless noted, calls follow the shape of the dose curve; as a rule, active = well fitted curve in the direction sought with a large enough effect; inconclusive = small, poorly fitted or top-dose-only effect, or another doubt; inactive = no such curve, though single readings can be large; an effect the other way counts as inactive or inconclusive.

SMILES	D3 antag	KB-V1 MDR tox	SW480 rerep	KB-3-1 cytotox	MCF10A rerep	DRD3 agonist
O=C1CCCCC(=O)[C@H](O)C[C@H](COCc2ccccc2)O1	0.0	i	.	i	.	90.9*
CC(=O)c1c(C)[nH]c(C(=O)Nc2ccc(C)c(S(=O)(=O)Nc3ccc(C)cc3C)c2)c1C	2.6	i	16.4µM*	i	11.6µM*	-13.8
O=c1c2cc(NC(=S)NCCN3CCCCCC3)ccc2nc2n1CCCCC2	-7.1	i	1.5%	i	0.5%	-18.8
Cc1cccc(-c2c3c(=O)n(C)c(=O)n(C)c3c3cnc4ccccc4n23)c1	.	i	.	i	.	-9.7
c1ccc(CNc2ncnc3c2cnn3-c2ccccc2)cc1	?	2.59µM*	13µM*	5.17µM*	9.2µM*	0.0
O=C(c1ccc(F)cc1)N1CCN(c2ccccn2)CC1	-2.6	i	-5.3%	i	-11.8%	-8.3
Cc1ccc(-n2nnnc2SCC(=O)NNC(=O)c2ccco2)c(C)c1	-18.8	i	-15.3%	i	20.6µM*	1.7
Cc1cccc(-n2ncc3c(NCc4ccccn4)ncnc32)c1	-7.6	i	-1.1%	i	7.0%	2.8
CCCCOC(=O)c1ccc(NC(=O)Cn2nnc3sc4c(c3c2=O)CCCC4)cc1	.	i	.	i	.	-11.8
O=C(Nc1ccccc1C(=O)O)c1cc(S(=O)(=O)N2CCCCC2)c(Cl)cc1Cl	108.9	i	-6.7%	i	2.2%	31.4*
CCCCNc1c(-c2ccc(OC)c(SC(C)CC)c2)nc2cc(C)ccn12 (stereo not drawn)	4.4	i	?	?	20.6µM*	62.9*
O=C(CN1C(=O)COc2ccccc21)N(CCCN1CCOCC1)CC1CC=CCC1 (stereo not drawn)	-56.5*	i	-2.0%	i	1.9%	-58.4
COc1ccc(N2CCc3c(C)nc4c(OC)cc(OC)cc4c32)cc1	11.7	?	14.2%	i	?	2.3
Cc1ccc2nc(NC(=O)CNS(=O)(=O)c3ccc(Br)s3)sc2c1	23.7	i	-12.0%	i	?	-13.6
COc1ccc(NC(=O)c2ccc(Cl)c(S(=O)(=O)N3CCc4ccccc4C3)c2)cn1	10.1	4.61µM*	-2.5%	i	?	2.8
Oc1[nH]c2ccccc2c1N=Nc1nc2ccccc2s1	-27.6	i	-4.0%	i	13.6%	-3.5
COc1ccc(-n2nc3c(N4CCC(C(=O)NCc5ccccc5C)CC4)nnc(C)c3c2C)cc1	-24.0	i	?	i	?	-13.6
Cc1ccc(NC(=O)CSc2nc3ccccc3c(=O)n2CCCN2CCCCC2)cc1C	0.0	?	?	?	14.6µM*	-5.6
CCCCC(CCc1ccccn1)C(=O)c1ccccc1 (stereo not drawn)	-3.0	16.4µM*	-3.3%	i	?	-7.2
O=C(CSc1nnnn1-c1ccccc1F)NNC(=O)c1ccco1	0.0	i	-31.3%	i	?	-8.8
O=C(N/N=C/c1ccc(OC(F)F)cc1OC(F)F)c1ccc(Br)cc1	-87.7*	i	-2.3%	i	1.5%	-13.0
CC(C)c1ccc(/C=C/C2=NNC(=O)CC2)cc1	-17.7	0.184µM*	?	0.731µM*	?	7.1
CC1SCCN1S(=O)(=O)c1ccc2ccccc2c1 (stereo not drawn)	-58.8*	i	-3.8%	i	0.8%	0.3
COc1ccc(C2/C=C\CN(C(=O)c3ccc(C)cc3)[C@H](Cc3ccccc3)C(=O)N2Cc2ccc(F)cc2)cc1 (stereo partly drawn)	-18.6	?	1.2%	11.6µM*	?	1.9
CCCn1c(NCc2cccc(OC)c2OC)nc2ccccc21	?	i	1.3%	i	4.3%	-5.8
Clc1ccc(SCCCN2CCCCC2)cc1	-80.1*	i	-4.0%	i	4.2%	-17.5
CC(C)c1ccc(NC(=O)CSc2nc3ccccc3nc2N2CCCC2)cc1	28.5	i	-2.9%	i	?	7.0
COc1ccc(-c2csc(C(O)c3ccc(F)c(OC)c3)n2)cc1 (stereo not drawn)	29.6	?	.	i	.	15.7
CCNCCC(=O)N1c2ccccc2Sc2ccc(C(F)(F)F)cc21	-69.5*	i	-22.2%	i	-4.4%	-11.0
